Molecules are shown by their SMILES. Values joined by “and” are separate entries in the source; they are usually repeats but may differ in a detail not shown here. Equal values may be shown once. Results filed as inconclusive are left out. A call without a number means that no potency is given here. Unmarked numbers belong to inactive results. Active and inactive are the calls of the source. Calls follow the shape of the dose curve; as a rule, active = well fitted cell-killing curve with a large enough effect in the repeat runs; inconclusive = weak or mixed curves, or effect the other way; inactive = flat fitted curve, though single readings scatter.
Potency is read from the fitted curve at half-maximal effect.

A short description of the assay: qHTS assay to identify small molecule antagonists of the constitutive androstane receptor (CAR) signaling pathway - cell viability counter screen (AID 1224837). Also: nearly all actives have a fitted effect of over 45% in size. Particulars: HepG2-CYP2B6-hCAR viability, CellTiter-Fluor, 23 h, co-treated with 50 nM CITCO; series mostly up to 92.4 µM. An excerpt:
National Center for Advancing Translational Sciences [NCATS]
NIH Chemical Genomics Center [NCGC]
U.S. Environmental Protection Agency [EPA]
National Institutes of Environmental Health Sciences [NIEHS]
National Toxicology Program [NTP]
U.S. Food and Drug Administration [FDA]
The constitutive androstane receptor (CAR) is a nuclear receptor which regulates multiple drug metabolizing enzymes (DMEs) and transporters. Activating CAR will generally increase the transcription and subsequent translation of CYP2B6 and CYP3A4. These two DMEs represent about 50% of the drug metabolizing potential in the body. When CAR is deactivated, the metabolizing potential in the body will decrease, subsequently increasing the toxicity in the body or lowering the therapeutic potential of a pro-drug. Recently, there have also been studies performed indicating CARs role in energy metabolism and cancer therapy. Therefore, inhibiting CARs activity could have a potential effect on diabetes and cancer. Identifying environmental toxins and compounds which modulate CAR, through the use of the Tox21 10K compound collection, will be an important step in determining the toxicity and potential therapeutic effects these factors will have on the human body. To differentiate true CAR antagonists from cytotoxic substances, the assay is multiplexed with a cell viability assay.
Tox21 Assay Protocol Summary:
A double-stable (hCAR and CYP2B6-2.2kb) transfected cell line, derived from human hepatoma (HepG2) cells, was utilized for the duration of the quantitative high-throughput screens. The HepG2-CYP2B6-hCAR cells were dispensed at 2500 cells/4 uL/well in 1536-well white solid bottom plates using a Multidrop Combi. After the assay plates were incubated at 37 C/5% CO2 for 4 hrs, 23 nL of compounds at 15 concentrations (from 5-48 columns) or positive control (from 1 to 4 columns) were transferred to the assay plates using a Pintool station. One uL of CITCO (final concentration = 50 nM) was added, using a Flying Reagent Dispenser, inside each well. After a 23 hr incubation period at 37 C/5% CO2, 1 uL of CellTiter-Fluor reagent was added into each well of the assay plates using a Flying Reagent Dispenser. The fluorescence intensity in the plates was then measured using a ViewLux plate reader.
With `CCC[N+](CCC)(CCC)CCC`, the Potency entry was “inactive”.
The same measure, in the same setting: in the case of `CN1CC[C@]23c4c5ccc(O)c4O[C@H]2[C@@H](O)C=C[C@H]3[C@H]1C5` it was “inactive”; in that of `CCOc1cccc(C2(N3CCN(c4ccccc4)CC3)CCC(C)CC2)c1` (stereo not given), “inactive”; in that of `OCC1CO1` (stereo not given), “inactive”.
On the same count and under the same terms, in the case of `CC(C)(C)N(NC(=O)c1ccc(Cl)cc1)C(=O)c1ccccc1` it was 8.58 µM (active); in that of `CCCCC1C(=O)NC(=O)N(C2CCCCC2)C1=O` (stereo not given), “inactive”.
Same read-out and setting: to `CCC(C)(C)O` belongs “inactive”.
Take `O=C(O)COc1cc(Cl)c(Cl)cc1Cl`: the Potency result was “inactive”.
On the same count and under the same terms, in the case of `C[Si](Cn1cncn1)(c1ccc(F)cc1)c1ccc(F)cc1` it was “inactive”.
As to `CCc1cnc(C2=NC(C)(C(C)C)C(=O)N2)c(C(=O)O)c1` (stereo not given), the Potency entry is “inactive”.
The same measure, in the same setting: in the case of `CCCSP(=S)(OCC)Oc1ccc(SC)cc1` (stereo not given) it was “inactive”; in that of `CCCC1CCCCN1` (stereo not given), “inactive”.
Same read-out and setting: to `CC(CC(C(N)=O)(c1ccccc1)c1ccccc1)N(C)C` (stereo not given) belongs “inactive”.
On the same count and under the same terms, to `O=C(O)c1ccc(=O)[nH]c1` belongs “inactive”; to `CCC(C)Cl` (stereo not given), “inactive”; to `CC(C)c1ccc(NC(=O)N(C)C)cc1`, “inactive”.
Regarding `C[C@]12C=CC3=C4CCC(=O)C=C4CC[C@H]3[C@@H]1CC[C@@H]2O`, the Potency entry was “inactive”.
Same read-out and setting: in the case of `CCCBr` it was “inactive”.
Same read-out and setting: to `CC(C)(C#N)C(C)(C)C#N` belongs “inactive”; to `CC1(C)CC(=O)CC(C)(C)N1[O]`, “inactive”; to `CC(C)OC(=O)Cc1ccccc1`, “inactive”.
Still for that read-out and setting: to `Nc1ccccc1C(=O)OCCc1ccccc1` belongs “inactive”; to `Clc1ccc(Cl)c(Cl)c1`, “inactive”.
For the compound `Nc1cccc2ccccc12`, the Potency result is “inactive”.
For `CC(Cl)C(=O)O` (stereo not given), the Potency entry was “inactive”.
Still for that read-out and setting: to `C#CC(O)(C=CCl)CC` (stereo not given) belongs “inactive”; to `O=C(O)c1cc(I)cc(I)c1I`, “inactive”; to `CCCCC#N`, “inactive”.
Regarding `O=S(=O)(Cl)Cl`, the Potency entry was “inactive”.
Same read-out and setting: to `NC(=O)CF` belongs “inactive”.
On the same count and under the same terms, in the case of `CCCC[N+]1(C)[C@@H]2CC(OC(=O)[C@H](CO)c3ccccc3)C[C@H]1[C@@H]1O[C@@H]12` (stereo not given in full) it was “inactive”; in that of `CC(C)CCCCCCCOC(=O)c1ccccc1C(=O)OCCCCCCCC(C)C`, “inactive”.
With `Nc1c(Br)cc(Br)c2c1C(=O)c1ccccc1C2=O`, the activity change, negative = cytotoxicity is -15.6% [at 19 µM].
Consider `O=[N+]([O-])c1cc(Cl)c(Cl)cc1Cl`, for which the Potency entry was “inactive”.
As to `CCCCCCCCn1sccc1=O`, the Potency was 30.7 µM (active) and 5.71 µM (active).
`COc1cc(CC#N)cc(OC)c1OC`: the Potency entry was “inactive”.
The same measure, in the same setting: in the case of `CCCCOC(=O)CCC(=O)OCCCC` it was “inactive”.
Still for that read-out and setting: in the case of `COC(=O)C1(O)c2ccccc2-c2ccccc21` it was “inactive”.
The same measure, in the same setting: to `CCC1(C2=NCCN2)Cc2ccccc2O1` (stereo not given) belongs “inactive”; to `Cc1ccccc1`, “inactive”.

These data come from PubChem BioAssay (Tox21).
